Compounds with a hit are over-represented: about 0.71% of the library has one in this group of screens.
IDE inh = inhibits human insulin-degrading enzyme in HEK cells | P14735 | FAbetaB cleavage, fluorescence polarization | inhibition, % at 5.59 µM | 0.41% of 320,000 active | AID 434962;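 active means percent inhibition above the average of all tested compounds plus 3 SD, set per screening campaign, cut at about 16% in these data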;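 further: IDE supplied by intact live HEK cells; FP after avidin binding of uncleaved biotin substrate so inhibition keeps polarization high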
Target sequence (P14735 whole entry, looked up): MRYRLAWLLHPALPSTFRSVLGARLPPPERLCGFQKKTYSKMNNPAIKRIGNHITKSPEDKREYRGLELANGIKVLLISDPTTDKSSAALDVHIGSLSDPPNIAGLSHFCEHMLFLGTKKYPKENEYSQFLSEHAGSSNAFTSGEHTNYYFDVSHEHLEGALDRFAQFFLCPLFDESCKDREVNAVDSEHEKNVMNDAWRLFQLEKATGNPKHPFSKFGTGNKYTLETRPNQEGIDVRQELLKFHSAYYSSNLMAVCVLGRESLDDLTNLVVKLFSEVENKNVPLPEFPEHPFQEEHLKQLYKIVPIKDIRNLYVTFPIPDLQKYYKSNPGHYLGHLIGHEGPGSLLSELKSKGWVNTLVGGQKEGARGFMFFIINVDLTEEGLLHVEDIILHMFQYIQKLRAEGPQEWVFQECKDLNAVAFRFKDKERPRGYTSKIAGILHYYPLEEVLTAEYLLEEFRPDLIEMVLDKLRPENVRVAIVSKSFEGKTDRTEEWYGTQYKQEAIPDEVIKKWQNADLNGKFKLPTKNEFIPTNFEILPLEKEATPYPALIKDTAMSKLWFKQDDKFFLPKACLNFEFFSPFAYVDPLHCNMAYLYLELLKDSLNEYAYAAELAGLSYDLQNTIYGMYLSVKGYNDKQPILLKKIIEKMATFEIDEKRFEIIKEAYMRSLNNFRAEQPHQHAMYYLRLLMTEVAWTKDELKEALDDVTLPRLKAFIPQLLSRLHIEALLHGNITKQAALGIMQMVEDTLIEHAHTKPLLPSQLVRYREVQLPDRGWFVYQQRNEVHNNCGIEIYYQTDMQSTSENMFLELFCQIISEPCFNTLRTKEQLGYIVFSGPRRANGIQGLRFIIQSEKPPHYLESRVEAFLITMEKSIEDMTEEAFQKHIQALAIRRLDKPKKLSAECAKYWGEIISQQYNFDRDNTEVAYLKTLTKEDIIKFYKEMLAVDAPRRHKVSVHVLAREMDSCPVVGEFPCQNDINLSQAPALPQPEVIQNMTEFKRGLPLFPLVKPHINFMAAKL
RTF Ca sens act = cardiac RTF calcium sensitization | 0.24% of 340,000 active | P19429+P45379 | IANBD-labeled TnC RTF fluorescence at EC20 calcium; 0% EC20 calcium, 100% full calcium | activation, % at 7.2 µM;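 active means activation above the mean over all tested compounds plus 3 SD, cut at about 30% in these data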;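 further: rise in fluorescence read as greater calcium sensitivity of cardiac thin filaments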
IDE act = activators of human insulin-degrading enzyme in cells | HEK cells, FAbeta-B cleavage, fluorescence polarization; 0% vehicle, 100% cell-free pure enzyme wells | activation, % at 5.96 µM | 0.073% of 340,000 active;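 active means activation above the mean of all tested compounds plus 3 SD, set per screening campaign, cut at about 17% in these data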
RTF Ca sens inh = cardiac RTF calcium desensitization | P19429+P45379 | IANBD-labeled cardiac RTF, Ca2+ fluorescence | inhibition, % at 7.15 µM | 0.12% of 340,000 active;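 active means inhibition above the mean inhibition of all tested compounds plus 3 SD, cut at about 17% in these data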;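 further: assay run at fixed EC70 calcium of 1.6 mM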
RTF inh confirm = confirmation of inhibitors of cardiac thin filament calcium sensitivity; reconstituted cardiac thin filaments, calcium sensitivity fluorescence; shares compounds with RTF Ca sens inh; inhibition, % at 7.15 µM; 8% of 360 active; AID 504635; in the data active means inhibition above about 18%
A number is an active result; – = inactive; · = not tested or not shown.

SMILES | IDE inh | RTF Ca sens act | IDE act | RTF Ca sens inh | RTF inh confirm
COc1ccc(CC(=O)N2CCN(c3ccccc3)CC2)cc1OC | – | – | – | – | ·
N#Cc1ccc(C23OCCN2CCn2nc4ccccc4c23)cc1 (configuration not stated) | – | – | – | – | ·
CC(C)c1nc2cc(C(=O)NC(c3cccnc3)C(F)(F)F)ccc2o1 (configuration not stated) | – | – | – | – | ·
N=c1n(Cc2ccc(Cl)cc2)c2ccccc2n1CC(O)COc1ccccc1 (configuration not stated) | – | – | – | – | ·
O=C(O)/C=C/C(O)c1ccc(Cl)cc1 (configuration not stated) | – | – | – | 18 | –
COc1ccccc1C1C=C(c2ccc(Cl)cc2)Nc2nc(NS(C)(=O)=O)nn21 (configuration not stated) | – | · | · | · | ·
O=C(Cc1ccccc1)NCC(=O)Nc1cccc(Cl)c1 | – | – | – | – | ·
Cc1ccc2cc3c(nc2c1)OCC3 | – | – | – | – | ·
COc1ccccc1C(=O)NC(=O)COC(=O)CCOc1ccccc1C | – | – | – | 28 | –
CCN(CC)S(=O)(=O)c1cc(NS(=O)(=O)c2cccc(Cl)c2Cl)ccc1C | – | – | – | 47.4 | –
O=C(Nc1ccc(N2CCOCC2)c(Cl)c1)c1ccccc1Cl | – | – | – | 49.8 | –
CC(C)(C)n1nnnc1C(c1cccc(C#N)c1)N1CCCCCC1 (configuration not stated) | – | – | – | 23.1 | –
COc1ccc2ccccc2c1/C=N/NC(=O)c1ccc(C)nc1 | – | – | – | – | ·
O=c1oc2cc(O)c(Cl)cc2c2ccccc12 | – | – | – | – | ·
O=C(COc1ccc([N+](=O)[O-])cc1)Nc1ccc2c(c1)nc1n2CCOC1 | – | – | – | – | ·
O=C1C=CC2=C3c4cc(O)c(O)cc4CC3(O)COC2=C1O (configuration not stated) | · | – | – | 37.0 | 33.7
Cn1c(Cn2cnc([N+](=O)[O-])n2)nnc1SCC(=O)Nc1ccccc1 | – | – | – | 17.1 | –
CCC(=O)Nc1cc2c(cc1C(=O)c1ccccc1)OCCO2 | – | – | – | – | ·
CN(Cc1c(C(=O)N/N=C/c2ccc(O)cc2)nnn1-c1nonc1N)c1ccccc1 | – | – | – | – | ·
O=C(O)CCCN1C(=O)/C(=C/C=C/c2ccco2)SC1=S | – | – | – | 50.8 | –
C=C[C@@]1(C)CC(=O)[C@]2(O)[C@@]3(C)[C@@H](O)CCC(C)(C)[C@@H]3[C@H](O)[C@H](OC(C)=O)[C@@]2(C)O1 | – | – | – | 19 | –
Cc1ccc(-c2cc(C(=O)N/N=C/c3ccco3)[nH]n2)cc1 | – | – | – | 17.1 | –
O=C1N[C@@H](Cc2cnc[nH]2)C(=O)N2CCC[C@@H]12 | – | – | – | 17 | –
CC1=CC(C)(C)C(C(=O)O)C(C(=O)O)C1 (configuration not stated) | – | – | – | 17.6 | –
COc1ccc(/C=C/C(=O)NC(=S)Nc2ccc(C(=O)O)cc2)cc1 | – | 33 | – | 58 | –
SMILES | IDE inh | RTF Ca sens act | IDE act | RTF Ca sens inh | RTF inh confirm
COc1ccc(CNC(=O)C(C)Sc2nc3ccccc3c(=O)n2CC2CCCO2)cc1 (configuration not stated) | – | – | – | – | ·
COc1ccccc1N(CC(=O)N/N=C/c1c(O)ccc2ccccc12)S(C)(=O)=O | – | – | – | 26 | –
O=C(N/N=C/c1ccc(F)cc1)c1cc(-c2ccco2)nc2ccccc12 | – | – | – | 19 | –
O=C(Nc1ccccc1OC(F)F)c1ccc(-n2cncn2)c([N+](=O)[O-])c1 | – | – | – | 87 | –
CCCC(C)NC1=NCCCCC1 (configuration not stated) | – | – | – | 18.2 | –
Cc1ccc(C2/C=C\CC(NC(=O)OCC3c4ccccc4-c4ccccc43)CC(=O)N2Cc2ccccc2)cc1 (configuration not stated) | · | – | – | – | ·
O=C(O)C1Nc2c(O)cc(Cl)c([N+](=O)[O-])c2C2C=CCC12 (configuration not stated) | – | – | – | 85.9 | 35.8
CN(C)C(CNC(=O)c1ccccc1OCc1ccc(Cl)cc1)c1ccco1 (configuration not stated) | – | – | – | – | ·
CC(C)(C)N/N=C/c1c(O)n(-c2ccc(Cl)cn2)c(=O)c2ccccc12 | – | – | – | – | ·
COc1cccc2c1NC(C(=O)O)C1CC=CC21 (configuration not stated) | – | – | – | 19.0 | –
O=S(=O)(c1ccc2ncn(O)c2c1)N1CCOCC1 | – | – | – | 22 | –
O=C(NCc1ccccc1)c1ccc(F)c(S(=O)(=O)N2CCOCC2)c1 | – | – | – | 63.5 | –
CN1C(=O)N(CC(=O)Nc2sccc2C(N)=O)C(=O)C12CCCCC2 | – | – | – | 17.0 | –
Cn1c(N)c(C(=O)CSc2nc(N)cc(=O)[nH]2)c(=O)n(C)c1=O | – | – | – | – | ·
CCCCn1nnc(NC(=O)c2cc3ccccc3o2)n1 | – | – | – | – | ·
O=C1/C(=C/c2cccs2)COc2ccccc21 | – | – | – | 18 | –
CCc1cc2c(CN(C)Cc3ccccc3F)cc(=O)oc2cc1O | – | – | – | 18 | –
COc1ccc(/C=C2\SC(=S)N(CCC(=O)N3CCCCC3)C2=O)cc1 | – | – | – | – | ·
COc1ccc(NC(=O)CSc2nnc(Cn3cnc([N+](=O)[O-])n3)n2C)cc1 | – | – | – | – | ·
Cc1cccc(NC(=O)CSc2nc(=O)n(CCCN3CCOCC3)c3c2CCCC3)c1 | – | – | – | – | ·
O=C(CSc1nc2ccccc2n1CCc1ccccc1)c1ccc(O)c(O)c1 | · | – | – | 18 | –
C/C(=N\NC(=O)c1cc2c(s1)CCC(C)C2)c1ccncc1 (configuration not stated) | – | – | – | – | ·
O=C(NCCCN1CCN(Cc2ccccc2)CC1)C1CCN(S(=O)(=O)N2CCC3(CC2)OCCO3)CC1 | – | – | – | 18 | –
Cc1ccc(CSc2nnc(SCC(=O)N/N=C/c3c[nH]c4ccccc34)s2)cc1 | · | – | – | 23 | –
O=C1c2ccccc2C(Nc2ccc(-c3nc4ccccc4[nH]3)cc2)N1Cc1ccco1 (configuration not stated) | – | – | – | – | ·
SMILES | IDE inh | RTF Ca sens act | IDE act | RTF Ca sens inh | RTF inh confirm
CC1CC(C)CN(C(=O)C(C)N2CCN(S(=O)(=O)c3ccccc3F)CC2)C1 (configuration not stated) | – | – | – | – | ·
COc1ccccc1NCC(=O)N/N=C/c1c(O)ccc2ccccc12 | – | – | – | – | ·
O=C(O)c1ccc(CNC(=O)c2ccccc2NC(=O)c2cccc([N+](=O)[O-])c2)cc1 | – | – | – | 18 | –
CC[C@@]1(O)C(=O)OCc2c1cc1n(c2=O)Cc2cc3c(N)cccc3nc2-1 | – | – | – | – | ·
O=C1CC(=O)N2N=C(c3ccc([N+](=O)[O-])cc3)SC2=N1 | – | – | – | 19.3 | –
O=c1c(O)cccc2cc(O)c(O)c(O)c12 | – | – | – | 87 | 51
CCc1cc(C(=O)N=Nc2c(O)[nH]c3ccc([N+](=O)[O-])cc23)c2ccccc2n1 | – | – | – | 17 | –
